Results as given in PubChem BioAssay.
Unmarked numbers belong to inactive results. The source made the active and inactive calls.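 Rule for the calls: active = compounds that lower survival of DLD-1 colon cancer cells in the luminescence readout, no cutoff given; inactive = the rest.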

Assay: NPC library primary testing for decreased DLD-1 cell viability via CellTiter-Glo (AID 1117346)
Settings: DLD-1 viability, CellTiter-Glo luminescence; at 20 µM (top of the series)
With O=C(Nc1ccc([N+](=O)[O-])cc1Cl)c1cc(Cl)ccc1O the viability decrease (inhibition) was 102% (active).
For CNC[C@H](O)c1cccc(O)c1, the viability decrease (inhibition) was -9.9%.
With O=NN(CCCl)C(=O)NCCCl the viability decrease (inhibition) was -24.6%.
COc1ccnc(CS(=O)c2nc3ccc(OC(F)F)cc3[nH]2)c1OC (stereo not drawn) gave a viability decrease (inhibition) of -5.4%.
With COc1ccc2cc3[n+](cc2c1OC)CCc1cc2c(cc1-3)OCO2 the viability decrease (inhibition) was 62.7% (active).
For CN(Cc1cc(Br)cc(Br)c1N)C1CCCCC1, the viability decrease (inhibition) was 97.2% (active).
O=C(NC(Cc1cc(=O)[nH]c2ccccc12)C(=O)O)c1ccc(Cl)cc1 (stereo not drawn) gave a viability decrease (inhibition) of -11.3%.
For NC(=O)NO, the viability decrease (inhibition) was -7.1%.
For Cc1ccc(S(=O)(=O)NC(=O)NN2CC3CCCC3C2)cc1 (stereo not drawn), the viability decrease (inhibition) was -0.5%.
Work on OC[C@H]1O[C@@H](O[C@@H]2[C@@H](CO)O[C@](O)(CO)[C@H]2O)[C@H](O)[C@@H](O)[C@H]1O yielded a viability decrease (inhibition) of -4.2%.
Work on NNc1nncc2ccccc12 yielded a viability decrease (inhibition) of -2.1%.
Work on CCOC(=O)C(C)(C)Oc1ccc(Cl)cc1 yielded a viability decrease (inhibition) of -40.7%.
Work on CC(=O)Oc1ccccc1C(=O)O yielded a viability decrease (inhibition) of -4.2%.
Work on NC(=O)c1ncn([C@@H]2O[C@H](CO)[C@@H](O)[C@H]2O)n1 yielded a viability decrease (inhibition) of 11.6%.
In the case of CN(C)c1ccc(C(=C2C=CC(=[N+](C)C)C=C2)c2ccc(N(C)C)cc2)cc1, the viability decrease (inhibition) is reported as 106% (active).
Compound Cn1cnc2c1c(=O)[nH]c(=O)n2C has a viability decrease (inhibition) of -19.1%.
Compound COc1ccc(CCN(C)CCCC(C#N)(c2ccc(OC)c(OC)c2)C(C)C)cc1OC (stereo not drawn) has a viability decrease (inhibition) of -13.8%.
For O=c1oc2c(O)c(O)cc3c(=O)oc4c(O)c(O)cc1c4c23, the viability decrease (inhibition) was 30.7%.
